A selection: hits, their analogues and other compounds. The true share with any hit is near 28%.
CYP2C9 inhib: inhibitors of human CYP2C9; inhibition, % at 5 µM; CYP2C9 Supersomes, luciferin-H conversion, luminescence; P11712; AID 777; 96,000 compounds, 20% hits;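 active = blocking of liver enzyme CYP2C9 beyond about 50% at 5 µM, limit read from the data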
Target sequence (P11712 whole entry, looked up): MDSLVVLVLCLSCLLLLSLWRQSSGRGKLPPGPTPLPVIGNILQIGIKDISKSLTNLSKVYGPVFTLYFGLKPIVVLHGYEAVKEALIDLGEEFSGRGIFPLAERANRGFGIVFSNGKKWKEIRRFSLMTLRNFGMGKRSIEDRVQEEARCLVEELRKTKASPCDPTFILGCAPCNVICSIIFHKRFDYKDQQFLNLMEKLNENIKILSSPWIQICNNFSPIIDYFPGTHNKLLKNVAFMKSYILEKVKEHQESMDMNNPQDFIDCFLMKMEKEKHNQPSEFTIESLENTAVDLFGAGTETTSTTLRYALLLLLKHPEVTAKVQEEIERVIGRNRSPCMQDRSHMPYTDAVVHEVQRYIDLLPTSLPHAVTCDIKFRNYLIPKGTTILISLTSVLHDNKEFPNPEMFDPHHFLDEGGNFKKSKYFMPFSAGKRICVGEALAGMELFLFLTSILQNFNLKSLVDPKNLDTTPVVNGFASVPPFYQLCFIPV
CYP2C9 act: activators of human CYP2C9. recombinant CYP2C9, luciferin-H conversion, luminescence; hits give high values; factor 1 = untreated enzyme, 0 = blocked. activation factor at 5 µM. 96,000 compounds, 1.4% hits. AID 1024;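 active = activation factor of 2 or more for CYP2C9 at a 5 µM dose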
Mac1 fbg inh: inhibitors of human CD11b/CD18 binding to fibrinogen. P05107+P11215. 93,000 compounds, 0.54% hits. K562 CD11b/CD18 adhesion to fibrinogen, ATPlite luminescence; Mn2+ added to activate the integrin. inhibition, % at 10 µM;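 active = primary inhibition of 50% or more at 10 µM, then 40% or more on retest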
Mac1 fbg enh: enhancers of human CD11b/CD18 binding to fibrinogen; activation, % at 10 µM; P05107+P11215; 93,000 compounds, 0.07% hits; K562 CD11b/CD18 adhesion to fibrinogen, ATPlite luminescence;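 active = 10 µM primary screen giving 50% or more activity, confirmed by 40% or more on retest at that dose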
CYP2C19 inh: human CYP2C19 inhibition. 96,000 compounds, 21% hits. inhibition, % at 5 µM. CYP2C19 Supersomes, luciferin-H EGE luminescence, 30 min;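 active = CYP2C19 inhibition above a set limit at 5 µM in the primary screen, cut at about 50% in these data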
CYP2C19 activ: cytochrome P450 2C19 (human) activation; P33261; recombinant CYP2C19, luciferin-H EGE luminescence; hits give high values; 0 = fully inhibited enzyme, 1 = untreated enzyme; activation factor at 5 µM; 96,000 tested, under 10 active;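 active = activation factor of at least 2 at 5 µM in the primary screen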
Each line names hits and unclear results; the compound was inactive in the other large screens.

Cn1nnnc1SCC(=O)Nc1ccccc1-c1ccccc1	none
CC(CCc1ccccc1)NC(=O)C1CCN(c2nnc(-n3cccc3)s2)CC1 (stereo not given)	none
O=C(c1nn(Cc2ccccc2)c(=O)c2ccccc12)N1CCN(C/C=C/c2ccccc2)CC1	CYP2C9 inhib 82 (no result: Mac1 fbg inh, Mac1 fbg enh)
CC(NC(N)=O)C12CC3CC(CC(C3)C1)C2 (stereo not given)	none
CCC(CC)C(=O)c1c[nH]c(C(=O)NCCCn2ccnc2)c1	CYP2C9 inhib 92, CYP2C19 inh 67 (no result: Mac1 fbg inh, Mac1 fbg enh)
CCOC(=O)Cc1csc(NC(=O)c2c(O)c3ccccc3n(C)c2=O)n1	none
COc1ccc(NC(=O)CSc2nnc(-c3ccoc3C)n2CCc2ccccc2)cc1	CYP2C9 inhib 89, CYP2C19 inh 88
CCOC(=O)c1ccc(NC(=O)COC(=O)Cc2csc(-c3ccccc3)n2)cc1	none (no result: CYP2C9 inhib, CYP2C9 act, CYP2C19 inh, CYP2C19 activ)
Cc1n[nH]c(=O)nc1Nc1ccc(O)cc1	none
O=C(Nc1ccccc1)N(C1=NCCCCS1)c1ccccc1	none
Cc1ccc(C(=O)O)cc1S(=O)(=O)N1CCC(C(=O)O)CC1	none
Cc1ccc(OCCNC(=O)C2CC(=O)N(c3ccc(C)cc3)C2)cc1 (stereo not given)	none
C=CCn1c(SCc2csc(-c3ccc(Cl)cc3)n2)nnc1-c1ccccc1OC	none (no result: CYP2C9 inhib, CYP2C9 act, CYP2C19 inh, CYP2C19 activ)
O=C(NCC1CCCO1)c1onc(CSc2ccc(Cl)cc2)c1C(=O)O (stereo not given)	CYP2C9 inhib 51.2 (no result: Mac1 fbg inh, Mac1 fbg enh)
CCCCCCOC(=O)c1ccc(NC(=O)c2cc(OC)c(OC)c(OC)c2Br)cc1	CYP2C9 inhib 64
O=C(Nc1nccs1)C1CCCN(S(=O)(=O)c2cccnc2)C1 (stereo not given)	none
Cc1cccc(OCCC(=O)NCC(=O)Nc2c(C)cccc2C)c1	none (no result: CYP2C9 inhib, CYP2C9 act, CYP2C19 inh, CYP2C19 activ)
Cc1ccc(-c2nn(CC(=O)NCC3CCCO3)c(=O)c3ccccc23)cc1 (stereo not given)	none
CCN1C(=O)CC(C(=O)Nc2ccc(F)cc2)SC1=Nc1cccc(OC)c1 (stereo not given)	CYP2C9 inhib 84, CYP2C19 inh 62
O=C(/C=C/c1ccccc1)NNC(=O)c1cccnc1	none (no result: Mac1 fbg inh, Mac1 fbg enh)
CCn1c(-c2ccccc2Cl)nn(CC(=O)Nc2cc(Cl)ccc2Cl)c1=S	CYP2C19 inh 88.6 (no result: Mac1 fbg inh, Mac1 fbg enh)
Cc1ccc(NC(=O)Cn2c(=O)oc3cc(S(=O)(=O)N4CCC(C)CC4)ccc32)cc1C	CYP2C9 inhib 67.3
CC1CCc2c(sc(NC(=O)CSc3nc4c(c(C(F)(F)F)n3)CCc3ccccc3-4)c2C(N)=O)C1 (stereo not given)	none (no result: CYP2C9 inhib, CYP2C9 act, CYP2C19 inh, CYP2C19 activ)
COC(=O)c1ccc(NC(=O)CSC2=Nc3ccccc3C3CC=NN23)cc1 (stereo not given)	CYP2C9 inhib 69, CYP2C19 inh 68
CCC(C)[C@@H](NC(=O)OC(C)(C)C)c1nnc(S(=O)(=O)Cc2cccc(C)c2)o1 (stereo not given in full)	none
O=S(=O)(c1ccc(Br)s1)N1CCC(Cc2ccccc2)CC1	CYP2C9 inhib 56
CCn1c(CSc2nc3ccccc3[nH]2)n[nH]c1=S	CYP2C19 inh 56
Cc1nnc(SCC(=O)NCc2ccccc2)n1-c1ccccc1	none
Cn1c(SCC(=O)c2ccc(F)cc2)nnc1-c1ccccc1N	CYP2C19 inh 75
Cc1cc(C)n2nc(SCn3nnc4ccccc4c3=O)nc2n1	CYP2C19 inh 72
CCOc1ccc(-c2c(=O)n(OCc3ccc([N+](=O)[O-])cc3)c3ccccc3[n+]2[O-])cc1	none (no result: CYP2C9 inhib, CYP2C9 act, CYP2C19 inh, CYP2C19 activ)
Cc1nn(-c2ccccc2)c(N)c1C(c1ccccc1)c1c(C)nn(-c2ccccc2)c1N	none (no result: CYP2C9 inhib, CYP2C9 act, CYP2C19 inh, CYP2C19 activ)
NC(=O)c1cnn2c1NC(c1ccc(F)cc1)CC2C(F)(F)F (stereo not given)	CYP2C9 inhib 54, CYP2C19 inh 62
CCOc1cc(/C=C2\N=C(C)OC2=O)cc(Br)c1OCCc1ccccc1	CYP2C9 inhib 70
CN(CC(=O)Nc1ccc2c(c1)OCCO2)S(=O)(=O)c1ccc(Br)s1	CYP2C9 inhib 64, CYP2C19 inh 68
O=C(Nc1ccccc1)N(C1=NCCCCS1)c1cccc2ccccc12	CYP2C19 inh 61 (no result: Mac1 fbg inh, Mac1 fbg enh)
Oc1ccc(Nc2nc3ccccc3nc2Nc2ccc(O)cc2)cc1	CYP2C9 inhib 99, CYP2C19 inh 99
CCC(=O)c1cn(CC(=O)NCc2cccnc2)c2ccccc12	CYP2C9 inhib 91, CYP2C19 inh 86
CCc1ccc(CC2S/C(=C(\C#N)C(C)=O)NC2=O)cc1 (stereo not given)	CYP2C9 inhib 78
CCC(c1c(C)[nH]oc1=O)c1c(C)[nH]oc1=O	none
Cc1ccc(C(=O)CSc2nc3ccccc3c(=O)[nH]2)cc1	CYP2C9 inhib 75
CCc1ccc(-c2cc(C(=O)Nc3c(C)n(C)n(-c4ccccc4)c3=O)c3ccccc3n2)s1	CYP2C19 inh 51
O=C(NCCCn1ccnc1)c1cc(C(=O)C2CC2)c[nH]1	CYP2C9 inhib 61, CYP2C19 inh 56
O=C(Nc1ccccc1-c1ccccc1)c1cccc([N+](=O)[O-])c1	CYP2C19 inh 91 (no result: Mac1 fbg inh, Mac1 fbg enh)
Cn1c(=O)oc2cc(S(=O)(=O)NCc3ccncc3)ccc21	CYP2C9 inhib 81, CYP2C19 inh 98
Cc1ccc(S(=O)(=O)N2CCC(C(=O)OCC(=O)N3CCc4ccccc43)CC2)cc1	none
COc1cc(C)nc(NS(=O)(=O)c2ccc(C)cc2)n1	none
Cc1nn(CCC(=O)NNC(=S)NCC(C)C)c(C)c1Br	CYP2C9 inhib 91.1, CYP2C19 inh 62.7
Cc1nc2sc(C(c3ccc(Cl)cc3)N3CC(C)OC(C)C3)c(O)n2n1 (stereo not given)	none
c1ccc(C(Cc2nc(-c3ccccn3)no2)c2ccccc2)cc1	CYP2C9 inhib 54 (no result: Mac1 fbg inh, Mac1 fbg enh)
CN(C)c1cc(O)c(C(=S)Nc2ccccc2)c(N(C)C)c1	CYP2C19 inh 79 (no result: Mac1 fbg inh, Mac1 fbg enh)
C=CCc1ccccc1OCC(O)CN(CC)CC (stereo not given)	none
CCOC(=O)C1=C(C)N(C)C(C)=C(C(=O)OCC)C1c1ccncc1	CYP2C9 inhib 100, CYP2C19 inh 97
COC(=O)c1sc(S(=O)(=O)N2CCC(C)CC2)c(C(=O)OC)c1C	none
CCN(CC)C(=O)C(=O)N/N=C/c1ccc(Br)cc1	none
C=CCn1c(NC(=O)c2ccco2)c(S(=O)(=O)c2ccccc2)c2nc3ccccc3nc21	CYP2C9 inhib 66
Cc1c(C(=O)Nc2ccccc2-c2ccccc2)cccc1[N+](=O)[O-]	CYP2C19 inh 80
CCC(C(=O)N1CCN(c2ccccn2)CC1)n1nc(C)n2c(cc3occc32)c1=O (stereo not given)	CYP2C9 inhib 91
O=C(CSc1nnc(Cc2ccccc2)n1-c1ccccc1)NNC(=O)Cc1ccccc1	none
COc1ccc(CCNc2oc(COc3ccc(Br)cc3)nc2C#N)cc1OC	CYP2C9 inhib 51
COc1ccccc1OC(=O)c1cc(Cl)nc2ccccc12	CYP2C9 inhib 75
CCCc1nnc(NC(=O)CCC(=O)N2CCCCCC2)s1	none
Cc1ccc(S(=O)(=O)c2nc(S(=O)(=O)c3ccc(C)cc3)c(NCc3ccco3)s2)cc1	none
Cc1ccc(C(=O)Nc2ccon2)cc1S(=O)(=O)N1CCOCC1	none
COC(=O)C(Cc1ccc(OC(=O)c2ccccc2C)cc1)N1Cc2ccccc2C1=O (stereo not given)	none
CCOC(=O)c1oc2ccc(Br)cc2c1NC(=O)CN1CCN(C)CC1	none

Screening data from PubChem BioAssay.
